BRCT inh green – qHTS Assay for Inhibitors of BRCT-Phosphoprotein Interaction (Green Fluorophore); BRCA1 BRCT-phosphopeptide binding, green fluorescence polarization; Potency, µM (doses to about 76.9 µM), inactives show at the top dose activity change, negative = inhibition, usual class: inhibitors; 0.05% of 75,000 active; AID 875, 2007;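 note: potency is the fitted concentration of half-maximal effect; plate controls were peptide without protein for full effect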
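Fluorescence polarization: His-tagged BRCT (~35 kDa BRCA1 C-terminus, 250 nM) bound to 100 nM fluorescein-labeled phosphorylated 10-aa BACH1 peptide, pH 7.3 phosphate buffer with DTT and Tween 20. Compounds incubated 12 min at room temperature; inhibition read as lowered polarization.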
ERK AVP inh – qHTS Assay for Inhibitors of the ERK Signaling Pathway using a Homogeneous Screening Assay; AID 995, 2007; HEK293-V1b, vasopressin-stimulated pERK AlphaScreen; 0.99% of 72,000 active; Potency, µM (series often up to 57.5 µM), for inactives: at the top dose activity, negative = inhibition, hits mostly inhibitors; note: potency is the fitted concentration of half-maximal effect; % is set by controls: 0 for no effect and ±100 for the full control effect; nearly all actives have a fitted effect of over 55% in size
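qHTS, compounds titrated on V1b-expressing HEK293 cells. Preincubation 30 min at 37C, vasopressin 25 nM for 5 min, lysis 10 min, bead incubation 5 hr at room temperature.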
YjeE inh – qHTS Assay for Inhibitors of YjeE. purified YjeE enzyme, qHTS inhibition assay. 0.05% of 71,000 active. tRNA threonylcarbamoyladenosine biosynthesis protein TsaE (Escherichia coli (strain …. Potency, µM
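Fluorescence polarization of a BODIPY Texas Red–ADP probe (2 uM) bound to purified YjeE (10 uM) was read after 15 min room-temperature incubation with compounds. Loss of polarization marks inhibitors; ADP serves as titrated control.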
BRCT inh red – qHTS Assay for Inhibitors of BRCT-Phosphoprotein Interaction (Red Fluorophore); BRCT-phosphopeptide binding, red fluorescence polarization; 0.03% of 75,000 active; AID 892, 2007; Potency, µM (highest dose often 76.9 µM), inactives show at the highest dose activity change, negative = inhibition, actives largely listed as inhibitors; note: % is set by controls: 0 for no effect and ±100 for the full control effect
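Rhodamine-labelled pBACH1 10-mer (100 nM) bound to BRCT domain (100 nM) at pH 7.3; compounds incubated 12 min room temperature, polarization read. Free peptide defines full inhibition; unlabelled decapeptide titrated as control.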
Pol III holo inh – qHTS Assay for Inhibitors of DNA Polymerase III Holoenzyme System; reconstituted DNA polymerase III holoenzyme replication, biochemical; Potency, µM (top dose mostly 57.1 µM), for inactives: top-dose activity change, negative = inhibition; 0.25% of 71,000 active; AID 603, 2007; note: potency is the fitted concentration of half-maximal effect; % is set by controls: 0 for no effect and ±100 for the full control effect
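Reconstituted *E. coli* holoenzyme (0.35 nM Pol III, 1 nM beta, 154 nM SSB, 2 nM primase) was preincubated with compound for 15 min at RT. Synthesis on 1.4 nM ssM13Gori ran 35 min, then was stopped with PicoGreen/EDTA and read as dsDNA fluorescence.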
Starred values were filed as active, the others as inactive; i = inactive; ? = inconclusive; / = no result given; [ ] = remark or other dose. Hits are enriched below; roughly 1.2% of the tested compounds scored in any of these assays. Calls come from the whole dose curve; as a rule, active = well fitted curve in the direction sought with a large enough effect; inconclusive = small, poorly fitted or top-dose-only effect, or another doubt; inactive = no such curve, though single readings can be large; an effect the other way counts as inactive or inconclusive.

SMILES	BRCT inh green	ERK AVP inh	YjeE inh	BRCT inh red	Pol III holo inh
COc1ccc(C2=Nn3c(nnc3-c3ccccc3OC)SC2)cc1OC	3%	5µM*	i	9%	-9%
CCOC(=O)c1ccc(NC(=O)c2cccc(S(=O)(=O)N3CCOCC3)c2)cc1	0%	5µM*	i	-4%	-2%
Cc1ccc(-c2nn(C)c(=O)c3ccccc23)cc1S(=O)(=O)NCCN1CCOCC1	22%	25µM*	i	-2%	3%
COc1cc2c(cc1OC)-c1cc(Nc3ccc4c(c3)OCCO4)nc(=O)n1CC2	0%	10µM*	i	-1%	-13%
O=C(Nc1ccc(-c2nc3ccccc3o2)c(O)c1)c1cc(-n2cnnc2)ccc1Cl	37%	6.3µM*	i	9%	1%
CO[C@]1(NC(=O)Cc2cccs2)C(=O)N2C(C(=O)O)=C(COC(N)=O)CS[C@H]21	0%[34.4 µM]	-13%[25.7 µM]	i	0%[34.4 µM]	-5%[25.6 µM]
C[C@@]1(CO)[C@H](O)CC[C@]2(C)[C@@H]1CC[C@H]1C[C@H]3C[C@]12CC[C@]3(O)COC(=O)CN	-2%[15.4 µM]	6%[11.5 µM]	i	-1%[15.4 µM]	-2%[11.4 µM]
COc1ccc(-c2nn3c(-c4ccccc4)nnc3s2)cc1	-3%	?	i	-2%	2%
CCOC(=O)c1ccc(NC(=O)CCc2nc(-c3ccccc3Cl)no2)cc1	-1%	?	i	-1%	-1%
CC(C)(C)Cn1nc(-c2ccc(Cl)cc2)c2c(N)ncnc21	-1%	16µM*	i	1%	-3%
COc1ccc(C2SCCN2S(=O)(=O)c2ccc(F)cc2)cc1OC (configuration not stated)	-1%	13µM*	i	-2%	2%
O=C(Nc1ccc2c(c1)OCCO2)c1ccc(Br)c(S(=O)(=O)N2CCOCC2)c1	-1%	7.9µM*	i	-2%	-6%[11.4 µM]
Cc1cccc(CNc2ncnc3ccc(-c4cccc(NS(C)(=O)=O)c4)cc23)c1	5%	25µM*	i	3%	2%
Oc1cc(O)cc(/C=C\c2ccc(O)c(O)c2)c1	-3%	-3%	i	-2%	-22%
Nc1nc(CSc2n[nH]c(-c3ccccc3)n2)nc(Nc2ccccc2)n1	-2%	25µM*	i	0%	-6%
CCOC(=O)c1[nH]c(C)c(C(=O)N2CCN(c3ccc(F)cc3)CC2)c1C	-1%	3%	i	1%	-4%
COc1ccccc1-c1nc(C#N)c(N2CCc3ccccc3C2)o1	0%	20µM*	i	-2%	3%
O=C(O)c1cccc(-n2cccc2/C=N/O)c1	-3%	33%	i	-5%	16µM*
CC(=O)c1c(C)[nH]c(C(=O)OCc2nnc(-c3ccccc3)o2)c1C	-3%	25µM*	i	0%	8%
N/C(CSc1nc(-c2ccccc2)c(-c2ccccc2)o1)=N\O	2%	32µM*	i	0%	1%
CC1CCCCN1c1nc(-c2ccncc2)nc2ccccc12 (configuration not stated)	2%	32µM*	i	-3%	-1%
COc1ccc(OC)c(N2C(=O)[C@@H]3C(c4ccccc4Cl)=NO[C@@H]3C2=O)c1	-3%	-6%	i	-3%	32µM*
COc1[nH]c(/N=C/c2ccccc2)c(C#N)c1C#N	25µM*	-7%	i	32µM*	13%
O=c1c(-c2ccc(Cl)cc2)nc2cnc(Oc3ccccc3)nc2n1C1CC1	-1%	-9%	i	0%	-3%
C/C=C\C1=C(CO)C(=O)C2O[C@]2(CC=C(C)C)C1=O (some centres not stated)	0%[15.4 µM]	9%[11.5 µM]	/	1%[15.4 µM]	/
COc1ccc(C2=NO[C@@H]3C(=O)N(c4c(C)cccc4C)C(=O)[C@H]23)cc1OC	2%	-11%	i	0%	-3%
COc1cccc(Nc2ncc3nc(-c4cn(C)c5ccccc45)c(=O)n(CCC#N)c3n2)c1	-5%	-14%	i	-1%	-1%
CCN1C(=O)CC(N2CCN(c3ccc(Cl)cc3)CC2)C1=O (configuration not stated)	-1%	6%	i	0%	-1%
Cc1cc2c(c(=O)o1)[C@@H](O)[C@H]1O[C@@H]1C2=O	-1%[15.4 µM]	5%[11.5 µM]	/	2%[15.4 µM]	/

From PubChem BioAssay
